Results published in PubChem BioAssay AID624052 (National Center for Advancing Translational Sciences (NCATS), 2012).
The source made the active and inactive calls.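 How the source made its calls: active means IC50 at or below 10 µM; inconclusive means IC50 above 10 µM but below 20 µM; inactive means IC50 of 20 µM or more.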

biological target: Neuropeptide S receptor (Homo sapiens) (UniProt Q6W5P4); assay: Robust Characterization of Calcium Signal Transduction Antagonists of the Neuropeptide S Receptor: SAR; conditions: CHO-NPSR cells, NPS-induced calcium fluorescence (FDSS)
Source text: Neuropeptide S receptor (NPSR), previously known as GPR154, is a recently de-orphanized G protein coupled receptor. Its endogenous ligand is the 20 amino acids peptide Neuropeptide S (NPS). […] NPS and its receptor are found in various tissues. Specifically they are highly expressed in brain areas that have been implicated in modulation of arousal, stress and anxiety. Central administration of NPS in mice produces an unusual profile of activity by inducing wakefulness and arousal, while at the same time suppressing anxiety. Therefore, NPSR may represent a novel drug target for the treatment of sleep and anxiety disorders. To identify NPSR antagonists, we developed a cell-based assay with transfected NPS receptor. NPS can stimulate the production of cAMP as well as release intracellular calcium in Chinese hamster ovary cells stably expressing NPS receptor. This change in intracellular calcium can be detected using a calcium indicator dye on a calcium imaging plate reader system (FDSS). This particular assay uses a high density of sampling across concentration-response space to establish more confidence estimates of potency. NIH Chemical Genomics Center [NCGC] NIH Molecular Libraries Probe Production centers Network [MLPCN] MLPCN Grant: DA026210 Assay Submitter (PI): Heilig, Markus Alexander
A Chinese hamster ovary (CHO) cell line stably expressing the NPS receptor (CHO-NPSR) was obtained from Dr. Heilig lab at NIAAA and maintained in F-12 Kaighn's media (Invitrogen, Carlsbad, CA, 21127) supplemented with 10 % FBS, 100 units/ml penicillin, 100 ug/ml streptomycin and 250 ug/ml geneticin at 37C, 5% CO2 in a humidified atmosphere. Before the assay, aliquots of cells were frozen and stored at -135C. The assay was performed on a FDSS-7000 kinetic plate reader in 1536-well format. For both agonist (1-220s) and antagonist (221-400s) phases, the maximums of kinetic fluorescence responses were converted separately into text files using the instrument's software data export utility. Data for agonist response were normalized to the controls for basal activity (DMSO only) and 100% activation (NPS). Data for antagonist response were normalized to the controls for basal activity (DMSO only) and 100% inhibition (No NPS control). AC50 values were determined from concentration-response data modeled with the standard Hill equation. NPS 1536-well FDSS assay protocol: (1) Frozen CHO-NPSR cells were thaw, washed once with fresh media and resuspended in F-12 Kaighn's media supplemented with 10 % FBS, 100 units/ml penicillin and 100 ug/ml streptomycin. Cells were plated at 3 ul/well (1200 cells) to black, clear-bottom, tissue-culture treated 1536-well plates, and then cultured at 37C, 5 % CO2 for 16 to 30 hours. […]

Chain of Neuropeptide S receptor (Homo sapiens) (Q6W5P4 whole entry, looked up): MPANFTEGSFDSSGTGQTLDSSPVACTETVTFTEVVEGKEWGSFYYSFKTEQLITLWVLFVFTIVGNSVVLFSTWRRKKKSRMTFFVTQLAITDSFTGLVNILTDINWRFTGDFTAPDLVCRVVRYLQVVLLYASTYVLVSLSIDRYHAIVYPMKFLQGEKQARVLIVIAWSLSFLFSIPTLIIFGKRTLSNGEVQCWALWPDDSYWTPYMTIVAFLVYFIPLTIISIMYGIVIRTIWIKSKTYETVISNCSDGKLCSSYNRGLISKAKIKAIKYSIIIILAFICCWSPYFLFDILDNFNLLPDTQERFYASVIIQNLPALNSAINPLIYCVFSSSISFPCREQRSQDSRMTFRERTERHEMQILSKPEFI

IC50, active:
O=C1OC(c2ccccc2)(c2ccccc2)N2CCN(C(=O)NCc3ccc(F)cc3)CC12 (centres undefined) 570 nM, CCC(C)(CCN1CCOCC1)N(Cc1cc2ccccc2n(C)c1=O)C(=O)C1CCCCC1 (centres undefined) 57.8 nM, Cc1c(P(=S)(c2ccccc2)c2ccccc2)[n+]2ccccc2n1C/C=C/c1ccccc1 36.5 nM, COc1ccc(C2c3c(ncn(CCN4CCOCC4)c3=N)Oc3ccc4ccccc4c32)cc1OC (centres undefined) 4940 nM
